{"source": "the supplement of paper PMC8975748", "note": "Counter-ions that a name gives are not always drawn."}
{"tested_on": "Saccharomyces cerevisiae BY4741 SeMeCo community", "assay": "z-score of subpopulation abundance vs DMSO median, subpopulation auxotrophic for HM; higher = larger share of this subpopulation than in DMSO controls", "conditions": "10 µM; 24 h; SM minimal medium; subpopulation (auxotrophy): HM", "description": "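Fluorescent four-plasmid SeMeCo (self-establishing metabolically cooperating S. cerevisiae BY4741 community; plasmids pH-mRuby2, pL-mWasabi, pU-eCFP, pM-TagRFP657) was grown 24 h in minimal SM medium with each Selleck FDA-approved drug at 10 µM in 384-well plates. Cells were fixed and imaged by high-content confocal microscopy. For each auxotrophic subpopulation (and the prototroph), a z-score gives the deviation from the DMSO vehicle-control population median.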"}
{"smiles": "O=C1CCc2ccc(OCCCCN3CCN(c4cccc(Cl)c4Cl)CC3)cc2N1", "note": "[Aripiprazole]", "z-score of subpopulation abundance": 0.47}
{"smiles": "CCCN(CCC)CCc1cccc2c1CC(=O)N2", "note": "[Ropinirole HCl]", "z-score of subpopulation abundance": 0.44}
{"smiles": "NC(CO)(CO)CO", "note": "[Trometamol]", "z-score of subpopulation abundance": -0.48}
{"smiles": "COc1cc(N)c(Cl)cc1C(=O)NC1CCN(CCCOc2ccc(F)cc2)CC1OC", "note": "(stereo not given) [Cisapride hydrate]", "z-score of subpopulation abundance": 0.29}
{"smiles": "OCCN1CCN(CC/C=C2/c3ccccc3Sc3ccc(C(F)(F)F)cc32)CC1", "note": "[Flupenthixol dihydrochloride]", "z-score of subpopulation abundance": 0.47}
{"smiles": "N#Cc1ccc(Oc2ccc3c(c2)COB3O)cc1", "note": "[Crisaborole (AN2728)]", "z-score of subpopulation abundance": 0.93}
{"smiles": "Clc1ccc(COC(Cn2ccnc2)c2ccc(Cl)cc2Cl)c(Cl)c1", "note": "(stereo not given) [Miconazole]", "z-score of subpopulation abundance": 0.94}
{"smiles": "CC1(C)S[C@@H]2[C@H](NC(=O)Cc3ccccc3)C(=O)N2[C@H]1C(=O)O.CCN(CC)CCOC(=O)c1ccc(N)cc1", "note": "[Penicillin G Procaine]", "z-score of subpopulation abundance": 0.69}
{"smiles": "NC[C@H]1O[C@H](O[C@H]2[C@H](O)[C@@H](O[C@H]3O[C@H](CO)[C@@H](O)[C@H](N)[C@H]3O)[C@H](N)C[C@@H]2N)[C@H](N)C[C@@H]1O", "note": "[Tobramycin]", "z-score of subpopulation abundance": -0.2}
{"smiles": "O=C(c1ccc(F)cc1)C1CCN(CCn2c(=O)[nH]c3ccccc3c2=O)CC1", "note": "[Ketanserin]", "z-score of subpopulation abundance": -0.51}
{"smiles": "Cc1c(Nc2ncccc2C(=O)O)cccc1C(F)(F)F", "note": "[Flunixin Meglumin]", "z-score of subpopulation abundance": -0.07}
{"smiles": "N=C(N)NC(=N)N1CCOCC1", "note": "[Moroxydine HCl]", "z-score of subpopulation abundance": -0.15}
{"smiles": "CCOC(=O)C1=C[C@]2(CC)CCCN3CCc4c(n1c1ccccc41)[C@@H]32", "note": "[Vinpocetine]", "z-score of subpopulation abundance": 0.55}
{"smiles": "CC1=C(C(=O)OCCN(Cc2ccccc2)c2ccccc2)C(c2cccc([N+](=O)[O-])c2)C(P2(=O)OCC(C)(C)CO2)=C(C)N1", "note": "(stereo not given) [Efonidipine]", "z-score of subpopulation abundance": 1.87}
{"smiles": "CNC1CCCN(c2c(F)cc3c(=O)c(C(=O)O)cn(C4CC4)c3c2OC)C1", "note": "(stereo not given) [Balofloxacin]", "z-score of subpopulation abundance": -0.09}
{"smiles": "COc1cc([C@@H]2c3cc4c(cc3[C@@H](O[C@@H]3O[C@@H]5CO[C@@H](c6cccs6)O[C@H]5[C@H](O)[C@H]3O)[C@H]3COC(=O)[C@H]23)OCO4)cc(OC)c1O", "note": "[Teniposide]", "z-score of subpopulation abundance": 0.99}
{"smiles": "CC(C)NNC(=O)c1ccncc1", "note": "[Iproniazid]", "z-score of subpopulation abundance": -0.24}
{"smiles": "C1N2CN3CN1CN(C2)C3", "note": "[Methenamine]", "z-score of subpopulation abundance": 1.35}
{"smiles": "O=c1ccc2cc(O)c(O)cc2o1", "note": "[Esculetin]", "z-score of subpopulation abundance": 3.75}
{"smiles": "CN[C@H](CC(C)C)C(=O)N[C@H]1C(=O)N[C@@H](CC(N)=O)C(=O)N[C@H]2C(=O)N[C@H]3C(=O)N[C@H](C(=O)N[C@H](C(=O)O)c4cc(O)cc(O)c4-c4cc3ccc4O)[C@H](O)c3ccc(c(Cl)c3)Oc3cc2cc(c3O[C@@H]2O[C@H](CO)[C@@H](O)[C@H](O)[C@H]2O[C@H]2C[C@](C)(N)[C@H](O)[C@H](C)O2)Oc2ccc(cc2Cl)[C@H]1O", "note": "[Vancomycin]", "z-score of subpopulation abundance": -0.74}
{"smiles": "CC1(C)S[C@@H]2[C@H](NC(=O)[C@H](NC(=O)N3CCN(S(C)(=O)=O)C3=O)c3ccccc3)C(=O)N2[C@H]1C(=O)O", "note": "[Mezlocillin Sodium]", "z-score of subpopulation abundance": -0.71}
{"smiles": "CC(C)(O/N=C(\\C(=O)N[C@@H]1C(=O)N2C(C(=O)[O-])=C(C[n+]3ccccc3)CS[C@H]12)c1csc(N)n1)C(=O)O", "note": "[Ceftazidime]", "z-score of subpopulation abundance": -0.26}
{"smiles": "CC1(C)S[C@@H]2[C@H](NC(=O)COc3ccccc3)C(=O)N2[C@H]1C(=O)O", "note": "[Penicillin V potassium salt]", "z-score of subpopulation abundance": 0.44}
{"smiles": "Oc1c(Cl)cc(Cl)c(Cl)c1Cc1c(O)c(Cl)cc(Cl)c1Cl", "note": "[Hexachlorophene]", "z-score of subpopulation abundance": 9.29}
{"smiles": "NC(=O)N1c2ccccc2C=Cc2ccccc21", "note": "[Carbamazepine]", "z-score of subpopulation abundance": -0.61}
{"smiles": "O=C1NC(=O)C(c2ccccc2)(c2ccccc2)N1", "note": "[Phenytoin]", "z-score of subpopulation abundance": -0.81}
{"smiles": "CNCC[C@@H](Oc1ccccc1C)c1ccccc1", "note": "[Atomoxetine HCl]", "z-score of subpopulation abundance": -0.84}
{"smiles": "NCc1ccccc1CC(=O)N[C@@H]1C(=O)N2C(C(=O)O)=C(CSc3nnnn3CC(=O)O)CS[C@H]12", "note": "[Ceforanide]", "z-score of subpopulation abundance": 1.01}
{"smiles": "CN(C)CCc1c[nH]c2ccc(CS(=O)(=O)N3CCCC3)cc12", "note": "[Almotriptan Malate]", "z-score of subpopulation abundance": -1.15}
{"smiles": "O=C(Nc1cccc(C2=NCCN2)c1)Nc1cccc(C2=NCCN2)c1", "note": "[Imidocarb dipropionate]", "z-score of subpopulation abundance": -0.79}
{"smiles": "CCNC(=O)[C@@H]1CCCN1C(=O)[C@H](CCCNC(=N)N)NC(=O)[C@H](CC(C)C)NC(=O)[C@@H](CC(C)C)NC(=O)[C@H](Cc1ccc(O)cc1)NC(=O)[C@H](CO)NC(=O)[C@H](Cc1c[nH]c2ccccc12)NC(=O)[C@H](Cc1c[nH]cn1)NC(=O)[C@@H]1CCC(=O)N1", "note": "[Leuprolide Acetate]", "z-score of subpopulation abundance": 0.95}
{"smiles": "Cc1cccc(N(C)C(=S)Oc2ccc3ccccc3c2)c1", "note": "[Tolnaftate]", "z-score of subpopulation abundance": -0.59}
{"smiles": "CC/C(=C(\\c1ccccc1)c1ccc(OCCN(C)C)cc1)c1ccccc1", "note": "[Tamoxifen]", "z-score of subpopulation abundance": 0.93}
{"smiles": "CC(C)Cc1ccc(C(C)C(=O)O)cc1", "note": "(stereo not given) [Ibuprofen Lysine]", "z-score of subpopulation abundance": -1.04}
{"smiles": "CC(=O)OC(C)C[N+](C)(C)C", "note": "(stereo not given) [Methacholine chloride]", "z-score of subpopulation abundance": 0.64}
{"smiles": "Cc1onc(-c2ccccc2)c1-c1ccc(S(N)(=O)=O)cc1", "note": "[Valdecoxib]", "z-score of subpopulation abundance": -0.77}
{"smiles": "O=c1[nH]cnc2c1ncn2[C@@H]1O[C@H](CO)[C@@H](O)[C@H]1O", "note": "[Isoprinosine]", "z-score of subpopulation abundance": -0.53}
{"smiles": "NC(=O)c1cn(Cc2c(F)cccc2F)nn1", "note": "[Rufinamide]", "z-score of subpopulation abundance": 0.75}
{"smiles": "CCCCCCCCCC(=O)N[C@@H](Cc1c[nH]c2ccccc12)C(=O)N[C@H](CC(N)=O)C(=O)N[C@@H](CC(=O)O)C(=O)N[C@@H]1C(=O)NCC(=O)N[C@@H](CCCN)C(=O)N[C@@H](CC(=O)O)C(=O)N[C@H](C)C(=O)N[C@@H](CC(=O)O)C(=O)NCC(=O)N[C@H](CO)C(=O)N[C@@H]([C@H](C)CC(=O)O)C(=O)N[C@@H](CC(=O)c2ccccc2N)C(=O)O[C@@H]1C", "note": "[Daptomycin]", "z-score of subpopulation abundance": 1.93}
{"smiles": "CCCCCCCCN=c1ccn(CCCCCCCCCCn2ccc(=NCCCCCCCC)cc2)cc1", "note": "[Octenidine Dihydrochloride]", "z-score of subpopulation abundance": 6.33}
